Screening data deposited in PubChem by several laboratories.
The list is not random: actives were taken first. Their share in the collection is about 3%.
A1 inh – inhibitors of the anti-apoptotic protein A1, read as caspase activation. AID 2462. MEF A1-2A-BIM cells, Caspase-Glo 3/7 luminescence, 3 h; percent of clofoctol response, vehicle zero. 330,000 compounds, 0.066% hits. caspase activation, % (test concentration not listed);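 active means over half of replicate activation scores above 10%, or exactly half above 10 with the replicate mean above 10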
CHT block – inhibits the human high affinity choline transporter; Q9GZV3; CHT-expressing cells, membrane potential dye, choline response; active compounds read low; B-score at 10 µM; 310,000 compounds, 0.86% hits; AID 488975;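 active means B-score over 3 SD under the library average, and starting fluorescence ratio not unusually high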;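 further: choline stimulus applied at its EC90 after an EC20 pre-addition; B-score computed on integrated fluorescence ratio after choline addition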
Target sequence (Q9GZV3 whole entry, looked up): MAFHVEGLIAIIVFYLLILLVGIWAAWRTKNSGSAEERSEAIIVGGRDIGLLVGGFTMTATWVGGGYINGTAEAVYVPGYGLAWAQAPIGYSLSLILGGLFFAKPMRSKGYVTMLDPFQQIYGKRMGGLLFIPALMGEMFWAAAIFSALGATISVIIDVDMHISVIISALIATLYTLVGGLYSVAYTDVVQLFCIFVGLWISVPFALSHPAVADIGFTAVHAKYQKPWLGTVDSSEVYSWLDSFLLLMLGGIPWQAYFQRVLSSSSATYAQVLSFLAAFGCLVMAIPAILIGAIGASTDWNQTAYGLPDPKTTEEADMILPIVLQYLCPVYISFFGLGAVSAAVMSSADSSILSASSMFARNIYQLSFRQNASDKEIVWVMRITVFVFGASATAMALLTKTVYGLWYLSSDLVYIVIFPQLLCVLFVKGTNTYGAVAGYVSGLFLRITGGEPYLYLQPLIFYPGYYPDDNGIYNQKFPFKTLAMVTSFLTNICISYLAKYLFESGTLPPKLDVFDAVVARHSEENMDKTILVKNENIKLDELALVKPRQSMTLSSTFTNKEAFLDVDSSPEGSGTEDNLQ
CHT allo act – allosterically activates the human high affinity choline transporter | Q9GZV3 | CHT-expressing cells, membrane potential dye, choline EC20; active compounds read high; LV-AA mutant CHT in HEK293 cells | B-score at 10 µM | 310,000 compounds, 0.49% hits | AID 488977;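 active means initial fluorescence not abnormally high and integrated response B-score, plate-corrected, over 3 SD above library mean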
NLRP3 yeast inh – inhibitors of NALP3 inflammasome in yeast; Yeast reconstituted NLRP3/ASC/caspase-1, beta-gal luminescence, 24 h; inhibition, % at 10 µM; 330,000 compounds, 0.39% hits; AID 2825;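 active means inhibition of 50% or more; inactive means inhibition below 50%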;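 further: plate controls were induced DMSO wells for no effect and uninduced yeast grown without galactose for full effect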
Mot1-301 SUMO – SUMOylation pathway inhibition by Mot1-301 growth rescue; S. cerevisiae Mot1-301 growth rescue, ATP luminescence, 38.5C; percent above DMSO median, 100 means doubled; growth rescue, % at 18.8 µM; 320,000 compounds, 1% hits;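 active means every valid replicate shows activation above 250% relative to neutral control wells; inactive means the rest, any valid replicate at or below 250%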;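 further: OY570 slx delta 5 strain wells were the positive control but not used for scaling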
NALP1 inh – blocks the NALP1 inflammasome reconstituted in yeast | inhibition, % at 10 µM | 280,000 compounds, 0.61% hits | S. cerevisiae NALP1/ASC/caspase-1 growth, X-gal OD620, 72 h; in the data active means inhibition mostly above about 24%, no sharp cut-off; inactive means mostly below about 32%
Yeast Mot1 SUMO – SUMO pathway inhibitors in yeast Mot1-301 growth; growth activity, percent, % at 42 µM; shares compounds with Mot1-301 SUMO; 2,300 tested, under 10 active; S. cerevisiae Mot1-301 galactose growth, ATP luminescence, 24 h; -100 = growth of slx-deleted rescue strain;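 active means Signal drops as the depositor expects, and the fitted half-maximal dose is no more than ten times the top valid tested dose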;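 further: more negative values mean stronger growth rescue toward the control strain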
* marks the source's active call; other numbers are inactive results; i = inactive; . = no result given; + = active, no number.

SMILES	A1 inh	CHT block	CHT allo act	NLRP3 yeast inh	Mot1-301 SUMO	NALP1 inh	Yeast Mot1 SUMO
CC1CC(C)(C)N2C(=O)C3(Nc4ccccc4S3)c3cccc1c32 (centres undefined)	1	i	i	34	723*	8	-2
CSc1ccc(CCNC(=O)C2CCCN(S(=O)(=O)N3CCOCC3)C2)cc1 (centres undefined)	1	i	i	-4	564*	3	0
CCCCN1CC(=O)N2[C@H](c3ccc(OC)cc3)[C@@H]3C(=O)N(CC)C(=O)[C@@H]3[C@]2(C)C1=O	0	i	i	11	16	20	.
CC(O)CSc1nc2c(c(=O)[nH]c(=O)n2C)n1Cc1ccccc1Cl (centres undefined)	0	i	i	26	-2	-5	.
Cc1c(NP(=O)(c2ccc(Br)cc2)c2ccc(Br)cc2)c(=O)n(-c2ccccc2)n1C	-1	i	i	6	381*	-12	0
CCN(CC)S(=O)(=O)c1ccc(N2CCCC2)c(C(=O)OCC(=O)Nc2cc(C)on2)c1	0	i	i	-13	544*	.	0
CN(C(=O)c1ccncc1)c1nnc(-c2cnccn2)s1	0	i	i	11	365*	22	0
C=CCOC(=O)C(C#N)c1nc2ccccc2nc1N1CCN(Cc2ccccc2)CC1 (centres undefined)	-1	i	i	7	501*	18	0
OCC[C@@H]1C[C@H](O)[C@@H](O)[C@]2(CCc3ccccc3CO2)O1	0	i	i	7	751*	35	0
COc1ccc(/C=C/c2ccc3ccccc3[n+]2C)cc1OC	0	i	i	19	-6	-4	.
CCOC(=O)/C(C#N)=C\c1ccc(CC)s1	-5	i	i	14	+	13	0
CCOC(=O)c1cc(-c2ccccc2)nn1CCC#N	-2	i	i	-3	-14	13	.
CCN(CC)c1nc(Nc2ccc(Cl)cc2)nc(OCC#N)n1	-1	i	i	7	735*	13	1
Cc1cc(/C=N/NC(N)=O)c(C)c(CO)c1	0	i	i	9	-23	12	.
CCN(CC)c1ccc2c(C)c(CN3CCOCC3)c(=O)oc2c1	0	i	i	4	+	7	-1
COc1ccc(NC(=O)CN2C(=O)NC3(CCCCC3C)C2=O)cc1OC (centres undefined)	0	.	.	7	-19	.	.
CCOc1ccc(Cl)cc1CNc1nnnn1CC	0	i	i	13	464*	14	1
CC(C)C1OC2(C)OC(=N)C1(C#N)C(C#N)(C#N)C2c1ccccc1 (centres undefined)	0	i	i	-6	414*	29	1
CCCc1nc(NCc2ccccc2)c(C#N)c2c1CCCC2	0	i	i	17	789*	26	0
O=[N+]([O-])c1ccc(N2CCOCC2)cc1N1CCCCC1	0	i	i	21	-11	10	.
CC(C)CN1CCN(Cc2cccn2-c2ccccn2)CC1CCO (centres undefined)	0	i	i	13	-1	-12	.
Cc1cnc(NCCc2ccccc2)s1	-1	i	i	22	10	15	.
O=C(COC(=O)c1ccccc1SCC(=O)N1CCCC1)NC1CCCCC1	-1	i	i	5	792*	.	0
Cc1ccccc1-c1nnc(CN2CCC(C)CC2)o1	0	i	i	15	403*	16	0
CCCCNC(=O)Oc1cc(CCl)on1	1	i	i	-14	10	0	.
SMILES	A1 inh	CHT block	CHT allo act	NLRP3 yeast inh	Mot1-301 SUMO	NALP1 inh	Yeast Mot1 SUMO
CN(C(=O)C1CCCO1)c1nnc(-c2cnccn2)s1 (centres undefined)	-1	i	i	7	519*	2	0
Nc1ccc(NC(=O)c2ccco2)c(Cl)c1	0	i	i	-3	439*	3	0
Cc1cc(NC(=O)COc2cccc([N+](=O)[O-])c2)no1	0	i	i	15	-12	8	.
N#CC1(NC(=O)CSc2nnc(-c3ccccc3F)o2)CCCCC1	0	i	i	15	-3	.	.
C=CCN(C(=O)c1ccc2snnc2c1)c1ccccc1	0	i	i	12	-13	25	.
CC1(C)CCC(=O)N2CC[C@H]3C[C@H](OC(=O)Nc4ccc(Br)cc4)C[C@@H]1[C@H]32	1	i	i	-1	805*	26	0
O=C(O)CC(NC(=O)OCc1ccccc1)c1ccc(Br)cc1 (centres undefined)	1	i	i	23	585*	9	0
CC1CC(N(C(=O)c2ccccc2Cl)c2ccccc2)c2ccccc2N1 (centres undefined)	-2	i	i	20	453*	-2	1
COc1ccc2c(C)c(CCC(=O)NCCCN3CCCC3=O)c(=O)oc2c1C	0	i	i	2	-13	8	.
CCN(CCn1cccn1)C(=O)C1CCC(=O)N(CCc2cccc(F)c2)C1 (centres undefined)	-1	i	i	0	689*	1	0
CCOC(=O)C(C)(C)Sc1nc2c(cnn2-c2ccc(C)cc2)c(=O)[nH]1	0	i	i	0	373*	-12	1
CC1CCCN(C(=O)COC(=O)c2ccc3[nH]c4c(c3c2)CCCC4)C1 (centres undefined)	-1	i	i	-5	-2	.	.
CSc1ccccc1-n1nnnc1SCC(=O)Nc1ccccc1C	0	i	i	1	506*	-7	0
Oc1ccc(Nc2nc(-c3ccc4ccccc4c3)cs2)cc1	0	i	i	21	12	39	.
CN(C)C(=O)CN1C(=O)c2cccc3cccc1c23	0	i	i	9	+	8	0
Cc1ccc(CNC(=O)CN2C(=O)CSc3ccc(S(=O)(=O)N4CCC(C)CC4)cc32)cc1	2	i	i	7	287	-1	.
COc1ccc(/C=N\NC(=O)c2cc(OCC(F)(F)F)ccc2OCC(F)(F)F)cc1	1	i	i	12	797*	45	0
CC(C)NC(=O)COc1ccc(S(=O)(=O)N(C)Cc2ccccc2)cc1	-1	i	i	-7	363*	-5	-1
O=C(/C=C/c1ccc2c(c1)OCO2)c1ccc(F)cc1	-2	i	i	5	45	15	.
O=C(CNC(=O)c1ccco1)OCC(=O)c1cccc2ccccc12	1	i	i	5	434*	19	0
Oc1ccc(/C=N/NC(=S)NCc2ccco2)cc1	0	i	i	21	-2	0	.
